Source: PubChem
Shown is part of a subset that was picked to be rich in hits.
GALC G270D up: galactocerebrosidase G270D activity enhancement, cell-based | P54803 | 145M-Twi-hGALC-G270D cells (Twitcher mouse brain line with human GALC G270D), HMU-beta-Gal fluorescence, 48 h | Potency, µM (titrated, usually from 57.5 µM), actives largely listed as activators | 45,000 tested, 0.1% active | AID 1159614; further: 0% is about no effect; nearly all actives have a fitted effect of over 65% in size
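Brain-derived Twitcher mouse 145M-Twi cells stably expressing human GALC-G270D or wild-type GALC, treated live, then residual GALC activity read by fluorescence of HMU-b-Gal substrate (0.1 mM final) in citrate-phosphate buffer pH 5.2 with sodium taurocholate. Signal increase indicates enhancement.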
NTMT1 inh: blocks human N-terminal methyltransferase 1 activity; Q9BV86; NTMT1 MTase-Glo SAH luminescence, purified enzyme; Potency, µM (titrated, usually from 114 µM), for inactives: at the top dose activity change, negative = inhibition, hits mostly inhibitors; 59,000 tested, 2.5% active; AID 1645870;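 further: plate controls were DMSO vehicle for no effect and no enzyme for full effect; nearly all actives have a fitted effect of over 65% in size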
Target sequence (Q9BV86 whole entry, looked up): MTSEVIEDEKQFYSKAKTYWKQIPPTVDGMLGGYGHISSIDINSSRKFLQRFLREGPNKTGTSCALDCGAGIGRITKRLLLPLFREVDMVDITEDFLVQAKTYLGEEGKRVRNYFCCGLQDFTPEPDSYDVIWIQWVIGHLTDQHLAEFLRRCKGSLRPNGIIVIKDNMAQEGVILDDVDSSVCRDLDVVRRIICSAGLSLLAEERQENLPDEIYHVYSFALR
FH mod: Identification of activators of human fumarate hydratase by quantitative high-throughput screening; Fumarate hydratase, mitochondrial (Homo sapiens), P07954; FH coupled MDH/diaphorase resazurin fluorescence, 15 min; Potency, µM (doses to about 79.9 µM), for inactives: at the highest dose activity change, negative = inhibition, most hits filed as inhibitors; 54,000 tested, 0.22% active; AID 1347055, 2019; further: on the % scale 0 is the no-effect control and ±100 the full control effect; the screen sought activators but most active calls are inhibition curves; nearly all actives have a fitted effect of over 45% in size
An asterisk follows results filed as active; i = inactive; ? = inconclusive; / = no result given; ! = not active in a repeat; [ ] = another dose, or the depositor's remark. The call rests on the fitted dose curve; in most records, active means well fitted curve in the direction sought with a large enough effect; inconclusive means small, poorly fitted or top-dose-only effect, or another doubt; inactive means no such curve, though single readings can be large; an effect the other way counts as inactive or inconclusive. Potency means the concentration at half of the fitted maximal effect.

SMILES	GALC G270D up	NTMT1 inh	FH mod
CCc1ccc(Nc2nc(N)nc(CSc3nc4ccccc4s3)n2)cc1	i	89µM*	?
C[C@@H]1O[C@@H](O[C@H]2[C@H](O)[C@@H](O)[C@H](OC(=O)[C@]34CCC(C)(C)C[C@H]3C3=CCC5[C@@]6(C)CC[C@H](O[C@@H]7O[C@H](C(=O)O)[C@@H](O)[C@H](O)[C@H]7O)C(C)(C)C6CC[C@@]5(C)[C@]3(C)CC4)O[C@@H]2CO)[C@H](O)[C@H](O)[C@H]1O (stereo partly specified)	/	-7%[12.6 µM]	-11%[20.6 µM]
COc1cccc(-n2cnc3cc(C(=O)N4CCCCC4)ccc32)c1	/	-10%[57.5 µM]	/
Cc1ccc(NC(=O)c2cnn3c(C)cc(C)nc23)c(C)c1	/	8%	/
Cc1ccc(NC(=O)NCc2ccc3c(c2)CN(C2CCC(=O)NC2=O)C3=O)cc1Cl (stereo unspecified)	/	-18%	/
CCOC(=O)c1c(NC(=O)c2ccc(S(=O)(=O)N(CC(C)C)CC(C)C)cc2)sc2c1CCN(CC)C2	i	89µM*	-9%
CS(=O)c1ccc(-c2nc(-c3ccc(F)cc3)c(-c3ccncc3)[nH]2)cc1 (stereo unspecified)	/	35µM*	8%
CC(=O)c1ccc(N2CCN(S(=O)(=O)c3cc4c(cc3Cl)NC(=O)C4)CC2)cc1	/	-22%	/
CCS(=O)(=O)c1ccc2oc(-c3ccc4ccccc4c3)nc2c1	/	3%	/
CSc1cnc(-c2ccccc2C(C)C)nc1NCc1ccc(-c2cccnc2)cc1	/	12%	/
C=CCN(/C=C1\C(=O)O[C@@H](COC)[C@]2(C)C1=C(O)C(=O)C1=C2[C@@H](OC(C)=O)C[C@]2(C)C(=O)CC[C@H]12)CC=C	/	-23%	/
COc1cccc(NC(=O)c2c(C)oc3nc(C)nc(N4CCCC4)c23)c1	i	89µM*	3%
CCCCCCCCCCCCCCCC(=O)O	i	6%[57.5 µM]	0%[53.3 µM]
Cc1ccccc1NS(=O)(=O)c1ccc2[nH]cc(C(=O)NC(C)c3ccccc3)c(=O)c2c1 (stereo unspecified)	i	-15%	40µM*
CC(=O)Nc1ccc2nc(SCc3ccccc3)sc2c1	i	4%	?
COc1cccc(N2CCN(c3ncc4c(n3)CCN(Cc3ccc(Br)cc3)C4)CC2)c1	i	50µM*	-8%
COc1ccc(NC(=O)C2=C(C)NC(Nc3nc4ccccc4o3)=NC2c2ccccc2Br)cc1 (stereo unspecified)	/	7%[57.5 µM]	/
COC1/C=C/C(C)(O)C(SCC(N)C(=O)O)CC(=O)OC(C)C(C)CC/C=C/1C (stereo unspecified)	/	-2%[29.8 µM]	10%[53.3 µM]
O=C(c1cc(O)c(O)c(O)c1)c1ccc(O)c(O)c1O	i	32µM*	?
CCCCN(C)C(=O)Cn1nc(-c2ccc(C(C)=O)cc2)ccc1=O	/	10%	/
Cc1ccccc1CN1C(=O)c2ccccc2Sc2ccc(C(=O)O)cc21	i	8%	-19%
CC[C@@H]1[C@H](F)C(=O)N[C@@H]1COc1nccc2cc(C(N)=O)c(OC)cc12	/	4%	/
COc1cccc(CNC(=O)C2CCN(C(=O)c3cnn(-c4ccccc4)c3-n3cccc3)CC2)c1	i	?	-16%
CN(C)CCOc1ccc(-c2nc(-c3ccc4c(c3)CC/C4=N\O)c(-c3ccncc3)[nH]2)cc1	/	28µM*	/
CC(C)(O)c1coc(S(=O)(=O)NC(=O)Nc2c3c(cc4c2CCC4)CCC3)c1	/	17%	/
SMILES	GALC G270D up	NTMT1 inh	FH mod
CC1(C)CCC2(C(=O)O)C(O)CC3(C)C(=CCC4C5(C)CCC(OC6OC(CO)C(O)C(O)C6OC6OC(CO)C(O)C(O)C6OC6OCC(O)(CO)C6O)C(C)(C)C5CCC43C)C2C1 (stereo unspecified)	/	5%[12.6 µM]	-5%[20.6 µM]
COc1ccc(CCNC(=O)C2CC(=O)N(CCc3ccccc3)C2)cc1OC (stereo unspecified)	i	11%	1%
CCOc1ccc(CCNC(=O)c2ccc3c(c2)c(C)c(C)n3Cc2ccccc2)cc1OCC	i	-4%	-24%
CCc1cccc(NC(=O)c2c(C)oc3nc(C)nc(N4CCCC4)c23)c1	i	-2%	-1%
Cc1cc(C(C)(C)C)c(O)c(C(C)(C)C)c1	i	32%[57.5 µM]	-3%[53.3 µM]
COc1ccc(CN(CCN(C)C)c2ncccn2)cc1	i	-14%[57.5 µM]	4%[53.3 µM]
Nc1ccc(-c2nnc(NC(=O)Nc3ccc(Cl)c(Cl)c3)s2)cc1	/	-5%	/
CN1CCN(Cc2ccc(NC(=O)Nc3ccc(Oc4cc(NC(=O)C5CC5)ncn4)cc3)cc2C(F)(F)F)CC1	/	?	-4%
O=C(Nc1cccc(Cl)c1)c1c(NC(=O)C(F)(F)F)sc2c1CCCC2	i	8.9µM*	?
CCCSc1ncc(Cl)c(C(=O)N(Cc2cccc(Cl)c2)C2CCS(=O)(=O)C2)n1 (stereo unspecified)	i	15%	-21%
NC(=O)c1nc(Nc2ccccc2)sc1NC(=O)c1c(F)cccc1F	i	-6%	5%
NC(=O)c1cccc2cn(-c3ccc([C@@H]4CCCNC4)cc3)nc12	/	32µM*!	0%
CCOc1ccc(CCNC(=O)c2csc(Br)n2)cc1OCC	/	15%	/
C[C@H](Oc1cc(-n2cnc3ccc(CN4CCN(C)CC4)cc32)sc1C(N)=O)c1ccccc1C(F)(F)F	/	25µM*	-2%
COc1ccc(C(=O)COC(=O)CCCC(=O)Nc2ccc(C(C)=O)cc2)cc1	i	20%	-11%
COc1ccc(CCNC(=O)CCc2c(C)c3cc4c(C)coc4c(C)c3oc2=O)cc1OC	i	89µM*	-6%
Nc1cc(C(F)(F)F)c(-c2nc(N3CCOCC3)nc(N3CCOCC3)n2)cn1	/	3%	/
CCC(=C(c1ccccc1)c1ccc(OCCN(C)C)cc1)c1ccccc1	/	19µM*	-6%[53.3 µM]
Cc1ccc(CCNC(=O)c2ccc3[nH]c(C)c(C)c3c2)cc1	i	?	35µM*
CC1(COc2ccc3c(c2)ncn3-c2ccc3cccc(N4CCC(N)CC4)c3n2)COC1	/	22µM*!	2%
CN(C)C/C=C/C(=O)Nc1ccc(C(=O)Nc2cccc(Nc3ncc(Cl)c(-c4c[nH]c5ccccc45)n3)c2)cc1	/	50µM*!	6%
CC[C@@]1(O)C(=O)OCc2c1cc1n(c2=O)Cc2c-1nc1ccccc1c2CCNC(C)C	/	13%[12.6 µM]	/
Cc1nc(-c2cccnc2)sc1C(=O)Nc1ccccc1-c1cn2c(CN3CCOCC3)csc2n1	/	14%	3%
Cc1cc(Nc2cccc(Cl)c2)nc2ccc(NC(=O)c3cncc(Br)c3)cc12	i	11%	-25%
CC(C)=CCC/C(C)=C/CC/C(C)=C/COC1OC(COC2OCC(OC3OCC(O)C(O)C3O)C(O)C2O)C(O)C(OC2OC(C)C(OC3OC(C)C(OC4OCC(OC5OC(C)C(O)C(O)C5O)C(O)C4O)C(O)C3O)C(O)C2O)C1O (stereo unspecified)	/	?	11%[13.5 µM]
CS(=O)(=O)Nc1cccc(-c2cc(F)c(S(=O)(=O)N3CCN(S(=O)(=O)c4ccc5c(c4)OCCO5)CC3)cc2F)c1	/	18µM*	/
Oc1ccc(CNCc2ccccc2F)c2cccnc12	/	11%	/
CCOC(=O)c1cnc2ccc(-c3cncc(NS(=O)(=O)c4ccccc4)c3)cn12	/	28µM*	23%
COC(=O)c1ccc(O)c2ncc(-c3ccc(C(=O)N4CCN(C)CC4)cc3)cc12	/	0%	/
